# Source: PubChem (Broad Institute)
# Many of the other results were omitted from the sample, so hits are more common in it than they were.
# DUX4 txn inh: inhibitors of DUX4-driven ZSCAN4 reporter expression, primary screen, 293T cells, Gaussia and Italica luciferase | 293T-iDUX4 ZSCAN4-Gaussia luciferase reporter, 24 h; active compounds read low | activity change, negative = inhibition, % (concentration not given with the values) | 0.8% of 37,000 active | AID 1224904, 2016;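 active = mean inhibition of at least 10% in the main channel, exceeding the control channel by a set limit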
# A number is an active result; - = inactive; ! = not confirmed by another sample.
SMILES,DUX4 txn inh
COc1ccc2c3c(n(C)c2c1)[C@H](CO)N(C)CC31CN(C(=O)c2ccccc2F)C1,-32.1
CC(=O)N1CC[C@@H]2[C@@H](CO)Nc3ccc(C#Cc4cccnc4)cc3[C@@H]21,-
COCC(=O)N1[C@H](CN(C)C(=O)c2ccncc2)[C@@H](c2ccccc2)[C@@H]1CO,-
C[C@@H]1CN([C@@H](C)CO)C(=O)Cc2cc(NC(=O)CCCN(C)C)ccc2O[C@H]1CN(C)C,-
O=S(=O)(Cc1ccccc1)N1CCCCN2[C@H](CO)[C@@H](c3ccc(-c4ccc(F)cc4)cc3)[C@@H]2C1,-31.6
COc1ccc(NC(=O)N2C[C@@H]3N[C@H](C2)C3c2ccc(-c3ccncc3)cc2)cc1 (stereo partly drawn),-
O=C(C[C@H]1CC[C@@H]2[C@H](COC[C@H](O)CN2S(=O)(=O)c2ccc(F)cc2)O1)N[C@H]1CCN(Cc2ccccc2)C1,-
O=S(=O)(c1ccccc1)N1C[C@@H]2N[C@H](C1)C2c1ccc(-c2cccnc2)cc1 (stereo partly drawn),-12.6!
O=C(C[C@@H]1CC[C@H]2NC[C@H](O)COC[C@@H]2O1)Nc1ccccc1,-
CC(=O)N1CCCCN2[C@H](CO)[C@@H](c3ccc(C#Cc4ccccc4F)cc3)[C@H]2C1,-
O=C(c1cccnc1)N1CC[C@@H]2[C@H]1c1cc(C#Cc3cccnc3)ccc1N[C@@H]2CO,-18.4
O=C(C[C@@H]1C[C@H]2c3cc(NC(=O)Cc4ccncc4)ccc3O[C@H]2[C@H](CO)O1)NCc1cc(F)ccc1F,-
COc1cccc(S(=O)(=O)Nc2ccc3c(c2)C(=O)N(C)[C@@H]2CC[C@@H](CC(=O)O)O[C@H]2CO3)c1,-
O=C(C[C@H]1C=C[C@H](NC(=O)c2ccccn2)[C@H](CO)O1)NCc1cccc(F)c1,-
C[C@@H](O)C#Cc1ccc([C@H]2[C@@H](CO)N3CCCCN(C(=O)c4ccc5c(c4)OCO5)C[C@@H]23)cc1,-
CCCC(=O)N1CC2(C1)CN(Cc1nccs1)[C@@H](CO)c1[nH]c3cc(OC)ccc3c12,-
C[C@@H]1CCCCO[C@H](CN(C)C(=O)Nc2cccc3ccccc23)[C@@H](C)CN([C@@H](C)CO)C(=O)c2cc(NC(=O)CCC(F)(F)F)ccc2O1,-
COc1ccc2c3c(n(C)c2c1)[C@H](CO)N(C)CC31CN(S(=O)(=O)c2cn(C)cn2)C1,-
O=C(C1CCOCC1)N1C[C@@H]2N[C@H](C1)C2c1ccc(-c2cncnc2)cc1 (stereo partly drawn),-
COc1ccc2c3c([nH]c2c1)[C@@H](CO)N(C(=O)CC1CC1)CC31CCN(Cc2cncnc2)CC1,-
C[C@H](CO)N1C[C@H](C)[C@H](CN(C)Cc2ccc(O)cc2)OCc2ccccc2-c2ccccc2C1=O,-
CCCN(C)C[C@H]1OCCCC[C@@H](C)Oc2ccc(NC(=O)CCCN(C)C)cc2C(=O)N([C@@H](C)CO)C[C@H]1C,-
O=C(NCC(F)(F)F)[C@H]1[C@H](CO)[C@H]2Cn3c(ccc(-c4cccnc4)c3=O)[C@@H]1N2Cc1ccccc1,-
C[C@@H]1CC(=O)NCC/C=C\C[C@H](c2cccc(Cl)c2)NC1=O,-
COc1ccc(NC(=O)Nc2ccc3c(c2)[C@H]2C[C@H](CC(=O)NCCc4ccccc4)O[C@@H](CO)[C@H]2O3)cc1,-
SMILES,DUX4 txn inh
CC(C)CC#Cc1ccc([C@H]2[C@@H](CO)N3CCCCN(S(=O)(=O)c4ccc(F)cc4)C[C@@H]23)cc1,-34.3
COc1ccc2c3c(n(C)c2c1)[C@H](CO)N(C(=O)C1CCCC1)CC31CN(C(=O)CC2CC2)C1,-
COc1ccc(NC(=O)N2C[C@@H]3N[C@H](C2)C3c2ccc(-c3cncnc3)cc2)cc1 (stereo partly drawn),-
CCc1csc(N2[C@H](C#N)[C@H](c3ccc(-c4ccc(F)cc4)cc3)[C@@H]2CO)n1,-
COc1cccc(NC(=O)N2CC(=O)N3[C@@H](CO)[C@H](c4ccc(C#CC5CCCCC5)cc4)[C@@H]3C2)c1,-47.4
CN(C)CC(=O)Nc1ccc2c(c1)[C@H]1C[C@H](CC(=O)NCC3CC3)O[C@@H](CO)[C@H]1O2,-
COc1cccc(S(=O)(=O)N2CCCCN3[C@H](CO)[C@H](c4ccc(C#CC5CC5)cc4)[C@@H]3C2)c1,-
CC(=O)N1[C@H](CO)[C@H](c2ccc(C3=CCCC3)cc2)[C@@H]1CNC(=O)CC1CC1,-
O=C1[C@H](Cc2ccc(C(F)(F)F)cc2)CCn2cc(nn2)COC[C@H]2CCCCN12,-
O=C(c1ccccn1)N1C[C@@H]2[C@H](c3ccccc31)[C@H](CO)N2C(=O)c1ccccn1,-
N#Cc1ccc(-c2ccc(C3[C@@H]4CN(C(=O)c5ccncc5)C[C@H]3N4)cc2)cc1 (stereo partly drawn),-
CC(C)NC(=O)N1CCCCN2[C@H](C1)[C@@H](c1ccc(C#Cc3ccccc3F)cc1)[C@@H]2CO,-47
C/C=C/c1ccc([C@H]2[C@@H](CO)N(C(=O)CC)[C@H]2CN(C)Cc2cncnc2)cc1,-
OC[C@@H]1[C@H](c2ccc(Br)cc2)[C@H]2CNCCCCN12,-
